These results are taken from PubChem BioAssay (NCI).

Compounds without any hit were thinned out: in the full panel of roughly 79,000, 15% have a hit. Unmarked numbers belong to inactive results. Activity calls are given as the source filed them. No stated cut-off is given here; in the data, active means growth inhibition above about 70%; inactive means the rest.

This experiment in a line: NCI Yeast Anticancer Drug Screen. Data for the rad50EPP+ strain (AID 151).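 Further: 0% = growth of vehicle-treated control cultures.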 Particulars: S. cerevisiae rad50 mutant strain, active compounds read high. On the procedure:
Growth inhibition of yeast strains with defined genetic alterations is measured as a screen for potential anti-cancer activity. Selected strains with alterations in DNA damage repair or cell cycle control were exposed to compounds and growth inhibition was measured relative to vehicle treated controls. The strain used in this assay is rad50EPP+

Turning to `CC[C@@]1(OC(=O)CN(C)C)C(=O)OCc2c1cc1n(c2=O)Cc2cc3ccccc3nc2-1`, the growth inhibition is 42% (at 1.2 µM); 79% (active) (at 3.7 µM); 92% (active) (at 11.0 µM); 95% (active) (at 33.0 µM); 97% (active) (at 100.0 µM).
As for `O=C(Cc1ccccc1F)NC1=C(Cl)C(=O)c2ccccc2C1=O`, the growth inhibition by setting is: (at 1.2 µM) 40%; (at 3.7 µM) 43%; (at 11.0 µM) 51%; (at 33.0 µM) 48%; (at 100.0 µM) 59%.
Turning to `O=c1[nH]c(=O)n(CCCO)cc1F`, the growth inhibition reads like this: (at 1.2 µM) -14%; (at 3.7 µM) -7%; (at 11.0 µM) -9%; (at 33.0 µM) -10%; (at 100.0 µM) -2%.
For `O=C(CCCN1CCC2(CC1)OC(=O)N(c1ccccc1)C2=O)c1ccccc1`, the growth inhibition (at 1.2 µM) was 44%; the growth inhibition (at 3.7 µM) was 29%; the growth inhibition (at 11.0 µM) was 33%; the growth inhibition (at 33.0 µM) is 26%; the growth inhibition (at 100.0 µM) was 26%.
For the compound `COc1ccc(C(=O)NCCN(C)C)c2nc3ccccc3cc12`, the growth inhibition is 13% (at 1.2 µM); 46% (at 3.7 µM); 63% (at 11.0 µM); 90% (active) (at 33.0 µM); 96% (active) (at 100.0 µM).
Consider `CN(C)/N=N/c1nc[nH]c1C(N)=O`, for which the growth inhibition (at 1.2 µM) was -3%; the growth inhibition (at 3.7 µM) was -2%; the growth inhibition (at 11.0 µM) was 0%; the growth inhibition (at 33.0 µM) is 8%; the growth inhibition (at 100.0 µM) is 32%.
As to `CC1(C)CC(=O)C(C(CC(c2ccccc2)c2cc3c(cc2O)OCO3)C2=C(O)CC(C)(C)CC2=O)=C(O)C1` (stereo not given), the growth inhibition (at 1.2 µM) is -2%; the growth inhibition (at 3.7 µM) was -1%; the growth inhibition (at 11.0 µM) is 8%; the growth inhibition (at 33.0 µM) is 18%; the growth inhibition (at 100.0 µM) was 10%.
Regarding `Cc1ccc2nc(N/N=C/c3ccc(C)s3)cc(C)c2c1`, the growth inhibition is -15% (at 1.2 µM); -5% (at 3.7 µM); 2% (at 11.0 µM); 44% (at 33.0 µM); 70% (active) (at 100.0 µM).
